Source: PubChem BioAssay (National Center for Advancing Translational Sciences (NCATS))
PLK1 PBD block – qHTS for Inhibitors of PLK1-PDB (polo-like kinase 1 - polo-box domain): Primary Screen | 2.8% of 360,000 active | Plk1 PBD binding of FITC phosphopeptide, fluorescence polarization | AID 720504, 2013 | Serine/threonine-protein kinase PLK1 (Homo sapiens), P53350 | Potency, µM, for inactives: max response, negative = inhibition, hits mostly inhibitors; also: potency is read from the fitted curve at half-maximal effect; series mostly up to about 57 µM; % is scaled to controls: 0 for no effect and ±100 for the full control effect; nearly all actives have a fitted effect of over 65% in size
CBFb-RUNX1 inh – qHTS Assay for Compounds Blocking the Interaction Between CBF-beta and RUNX1 for the Treatment of Acute Myeloid Leukemia; AlphaScreen CBFb-His/RUNX1-biotin binding, biochemical; Potency, µM (doses to about 59.8 µM), for inactives: at the top dose activity, negative = inhibition, hits mostly inhibitors; AID 1477, 2009; Runt-related transcription factor 1 (Homo sapiens) + Core-binding factor subunit beta …; 230,000 tested, under 10 active; also: % of control where 0% means no effect
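Interaction loss through any mechanism counts as activity. Pre-formed complex of His-CBF-beta and biotin-RUNX1 (30 nM apiece) is incubated with compound 15 min, then with 50 ng nickel and 50 ng streptavidin beads for 90 min before AlphaScreen detection.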
VDR inhibitor – Inhibitors of the vitamin D receptor (VDR): qHTS; VDR-SRC2-3 peptide fluorescence polarization, 2 h; Potency, µM, for inactives: max response, negative = inhibition, most hits filed as inhibitors; 0.93% of 400,000 active; AID 504847, 2011; also: potency is read from the fitted curve at half-maximal effect; % is scaled to controls: 0 for no effect and ±100 for the full control effect
Target sequence (P11473 whole entry, looked up): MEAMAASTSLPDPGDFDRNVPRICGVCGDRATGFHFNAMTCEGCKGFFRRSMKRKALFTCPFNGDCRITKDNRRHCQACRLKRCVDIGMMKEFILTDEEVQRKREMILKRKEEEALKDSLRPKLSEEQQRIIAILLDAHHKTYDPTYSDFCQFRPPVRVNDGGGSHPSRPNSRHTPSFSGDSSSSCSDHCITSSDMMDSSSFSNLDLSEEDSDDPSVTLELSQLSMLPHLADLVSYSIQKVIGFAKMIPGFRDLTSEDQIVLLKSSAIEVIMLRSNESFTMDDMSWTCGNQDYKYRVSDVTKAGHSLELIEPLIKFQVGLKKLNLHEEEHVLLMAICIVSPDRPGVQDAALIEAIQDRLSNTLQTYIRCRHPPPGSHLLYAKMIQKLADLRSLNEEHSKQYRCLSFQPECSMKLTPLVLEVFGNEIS
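Measured by FP: displacement of SRC2-3 coactivator peptide from VDR by library compounds, following a two-hour ambient incubation.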
KCNH2 WT inh – qHTS for Inhibitors of KCHN2 3.1: Wildtype qHTS; Voltage-gated inwardly rectifying potassium channel KCNH2 (Homo sapiens), Q12809; AID 720551, 2013; 0.37% of 340,000 active; U2OS, BacMam KCNH2, thallium flux FluxOr; stronger effect = lower value; activity change, % at 1.84 µM;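 active = maximum activity change below -70%; inconclusive = maximum activity change between -70% and -50%; inactive = maximum activity change above -50%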; also: % is scaled to controls: 0 for no effect and ±100 for the full control effect
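U2OS cells were transduced with wild-type KCNH2 virus (2.03 x 10^8 / mL) for 4 h at room temperature, then cultured overnight at 37 C. Thallium flux was read with FluxOr dye. Rate constants were normalized to DMSO controls.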
MBNL1 CUG block – qHTS Assay for Inhibitors of MBNL1-poly(CUG) RNA binding | Muscleblind-like protein 1 (Homo sapiens), Q9NR56 | TR-FRET MBNL1-His/biotin-(CUG)12 binding, 665/545 ratio | Potency, µM (highest dose often 57.5 µM), for the others: at the highest dose activity change, negative = inhibition, actives largely listed as inhibitors | 0.036% of 280,000 active | AID 2675, 2010; active = well fitted inhibition curve with a large enough effect in the signal ratio, with a control signal flat, not every such curve was filed as active; inconclusive = small, poorly fitted or top-dose-only effect, or effect the other way, or a change in a side signal; inactive = no such curve, though single readings can be large or run the other way; the % refers to the signal ratio; also: potency is read from the fitted curve at half-maximal effect; % is scaled to controls: 0 for no effect and ±100 for the full control effect
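Compound titration spanned 92 nM–58 uM against the MBNL1-His/biotin-(CUG)12 complex. After 60 min at room temperature with 5 nM streptavidin-XL665 and 0.055 ng/ul terbium anti-His, ratiometric 665/545 nm emission (Ex 340 nm) normalized to controls.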
KCNH2 3.1 inh – qHTS for Inhibitors of KCHN2 3.1: Mutant qHTS; U2OS KCNH2 3.1, thallium flux FluxOr; stronger effect = lower value; AID 720553, 2013; 0.95% of 340,000 active; Potassium voltage-gated channel subfamily H member 2, brain isoform KCNH2 3.1 (human); activity change, % (tested at about 1.8 µM);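 active = maximum activity change below -70%; inconclusive = maximum activity change from -70% to -50%; inactive = maximum activity change above -50%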;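 also: thallium influx rate constant from kinetic fluorescence after stimulation buffer; % is scaled to controls: 0 for no effect and ±100 for the full control effect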
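We transduce U2OS cells with the mutant 3.1 virus, culture them overnight, load FluxOr with Red40 quencher for 45 min, then add stimulation buffer and read kinetically for 2 min to derive a normalized rate constant.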
* hit, by the source's call; ? = inconclusive; nt = no result given. Compounds with a hit are over-represented: about 3.8% of the library has one in this group of screens. Unless noted, calls follow the shape of the dose curve; as a rule, active = well fitted curve in the direction sought with a large enough effect; inconclusive = small, poorly fitted or top-dose-only effect, or another doubt; inactive = no such curve, though single readings can be large; an effect the other way counts as inactive or inconclusive.

SMILES	PLK1 PBD block	CBFb-RUNX1 inh	VDR inhibitor	KCNH2 WT inh	MBNL1 CUG block	KCNH2 3.1 inh
Cc1nc2cc(NC(=O)Nc3cccc([N+](=O)[O-])c3)ccc2n1C	-12%	nt	-14%	2	?	-75*
S=c1[nH]nc(C2CCCCC2)n1/N=C/c1ccccc1Cl	13µM*	nt	-4%	4	-11%	-1
COc1ccc(-c2nc(CNS(=O)(=O)c3ccc(OC)c(OC)c3)cs2)cc1	-4%	15%	-3%	4	9%	-114*
CC(C)CCNC(=O)CN1C(=O)CSc2ccc(S(=O)(=O)N3CCC(C)CC3)cc21	nt	nt	14%	nt	nt	nt
COc1ccc(S(=O)(=O)Oc2ccc(C(=S)N3CCOCC3)cc2OC)cc1	-5%	nt	-6%	3	0%	4
CC1=NN(C(N)=S)C(=O)C1N=Nc1c(Br)cc(Br)cc1Br (stereo unspecified)	24µM*	nt	?	-17	4%	31
CC(=O)N[C@H]1CSSC[C@@H](C(=O)N2CCC[C@H]2C(=O)N2CCC[C@H]2C(=O)N[C@@H](CCCCN)C(=O)N[C@@H](CC(=O)O)C(N)=O)NC(=O)CNC(=O)[C@H](Cc2c[nH]c3ccccc23)NC(=O)[C@H](CCCNC(=N)N)NC(=O)[C@@H](Cc2ccc(Cl)c(Cl)c2)NC(=O)[C@H](Cc2cnc[nH]2)NC(=O)[C@H](CCC(=O)O)NC1=O	nt	22%	-7%	nt	nt	nt
Cc1ccc(NC(=O)CN2C(=O)S/C(=C\c3cc(C)n(-c4ccc(C(=O)O)cc4)c3C)C2=O)cc1	27µM*	-30%	-8%	1	17%	7
O=C(Nc1nc(-c2ccccn2)cs1)Nc1ccc(F)cc1F	4.7µM*	nt	?	9	0%	13
COC(=O)CSc1ncc2c(n1)-c1ccccc1N(Cc1ccccc1C)S2(=O)=O	nt	nt	-5%	nt	nt	nt
Cc1cc(C)cc(NC2=C(N)C(=O)c3ccccc3C2=O)c1	-2%	nt	89µM*	1	?	-16
O=C(NCC(=O)N(c1ccc2c(c1)OCO2)C(C(=O)NC1CCCC1)c1ccncc1)c1ccco1 (stereo unspecified)	2.7µM*	?	-21%	-8	9%	-1
FC(F)(F)c1cnc(-c2cnc(-c3cccnc3)nc2)c(Cl)c1	24µM*	-4%	?	-6	nt	-2
COc1cc(/C=C/C(=O)Nc2cc(S(=O)(=O)N3CCOCC3)ccc2N2CCCC2)cc(OC)c1OC	6.7µM*	6%	?	-2	8%	3
N#Cc1ccc(S(=O)(=O)N2CCC(Oc3cccc(C(F)(F)F)c3)CC2)cc1	nt	nt	-3%	nt	nt	nt
CCC(=O)N1CCc2cc(CNC(=O)Nc3cc(OC)c(OC)c(OC)c3)ccc21	nt	nt	3%	nt	nt	nt
CCCNC(=O)CCCCn1c(=S)[nH]c2c([nH]c3ccc(OC)cc32)c1=O	21µM*	1%	?	nt	0%	21
CSCC[C@H](NC(=O)[C@H](Cc1ccc(OS(=O)(=O)O)cc1)NC(=O)[C@@H](N)CC(=O)O)C(=O)NCC(=O)N[C@@H](Cc1c[nH]c2ccccc12)C(=O)N[C@@H](CCSC)C(=O)N[C@@H](CC(=O)O)C(=O)N[C@@H](Cc1ccccc1)C(N)=O	nt	5%	-11%	nt	nt	nt
COc1ccc(S(=O)(=O)Nc2c(F)cccc2F)cc1	30µM*	1%	?	2	1%	24
COC(=O)CCc1nc2ccccc2[nH]c1=O	-2%	9%	-11%	18	3%	-1
CCC(C)(C)NC(=O)Nc1cc(Cl)ccc1OC	1%	19%	-6%	1	-4%	-81*
N#CC1=C(N)N(c2ccc(F)cc2)C2=C(C1c1ccc(O)cc1)S(=O)(=O)CC2 (stereo unspecified)	15µM*	?	4%	-1	?	-13
COCc1nnc(NS(=O)(=O)c2ccc(C)cc2)s1	-21%	2%	1%	-5	1%	6
CCCC1(c2ccccc2)NC(=O)N(C/C=C/Cl)C1=O (stereo unspecified)	27µM*	nt	?	-9	1%	-8
COc1ccc(N=C2C(=S)N(c3ccc(OC)cc3)C(=NS(=O)(=O)c3ccccc3)N2c2ccccc2)cc1	3µM*	nt	?	-4	nt	30
SMILES	PLK1 PBD block	CBFb-RUNX1 inh	VDR inhibitor	KCNH2 WT inh	MBNL1 CUG block	KCNH2 3.1 inh
Cn1nc(-c2ccc(Cl)cc2)c2cc(C(=O)NC3CC3)sc21	30µM*	2%	?	-2	3%	0
COc1ccc(NC(=O)CN2CCN(CC(=O)Nc3ccc(F)cc3F)CC2)cc1	-3%	nt	-5%	-120*	2%	-117*
COc1ccc(C(=S)N2CCOCC2)cc1OC(=O)c1ccccc1	27µM*	nt	-10%	-22	-3%	-3
CCOc1ccc(NS(=O)(=O)c2ccc3c(c2)N(C(C)=O)CC3)cc1	-6%	17%	3%	3	-2%	8
CCCSC1=N/C(=C\c2ccc([N+](=O)[O-])o2)C(=O)S1	7.5µM*	nt	79µM*	15	26%	-13
O=C(N/N=C/c1cccnc1)c1[nH]ncc1Br	0%	1%	-7%	-5	10%	13
CN1CCN(NC(=O)CC(C)(C)C)CC1	-11%	1%	11%	-7	-9%	-15
COc1cccc(C2=NN(S(C)(=O)=O)C(c3cn(-c4ccccc4)nc3-c3cccs3)C2)c1 (stereo unspecified)	nt	nt	-1%	nt	nt	nt
O=C1CCCC2=C1C(c1ccc(Cl)cc1)N1C(=O)CCSC1=N2 (stereo unspecified)	-10%	-9%	-18%	-10	11%	11
COc1ccc(NC(=O)C(NC(=O)C2CCC(C)CC2)C(C)C)cc1 (stereo unspecified)	nt	nt	-2%	nt	nt	nt
O=C1Nc2ccccc2C1=Nc1ccc(F)cc1	0%	nt	?	17	?	8
NCCNCCN	nt	?	16µM*	nt	nt	nt
O=C(NNC(=O)c1ccccc1[N+](=O)[O-])c1ccccc1[N+](=O)[O-]	27µM*	-5%	-7%	8	?	-3
CCOc1ccc(C(O)(CCC(C)C)C(CN2CCOCC2)c2ccccc2)cc1 (stereo unspecified)	-5%	nt	-2%	2	-4%	-4
CCCNc1ccc(-c2nc(-c3ccncc3)no2)cc1[N+](=O)[O-]	nt	nt	16%	nt	nt	nt
Cc1cc(NC(=O)CN(C)S(=O)(=O)c2ccc3c(c2)CCC(=O)N3)ccc1Br	nt	nt	-15%	nt	nt	nt
COc1ccc(/C=N/n2c(COc3ccccc3)n[nH]c2=S)cc1OC	19µM*	nt	-6%	7	-1%	12
CC(=O)N(C)c1ccc(OCC(O)Cn2c(C)nc3ccccc32)cc1 (stereo unspecified)	1%	26%	-1%	3	nt	-3
